Assays:
[1] = biological target: T1, Mitogen-activated protein kinase 12 (Homo sapiens) (UniProt P53778); details: at 1 µM;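 also: values are averaged p38gamma kinase inhibition readings, compounds tested at 1 µM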
T1 sequence (whole entry): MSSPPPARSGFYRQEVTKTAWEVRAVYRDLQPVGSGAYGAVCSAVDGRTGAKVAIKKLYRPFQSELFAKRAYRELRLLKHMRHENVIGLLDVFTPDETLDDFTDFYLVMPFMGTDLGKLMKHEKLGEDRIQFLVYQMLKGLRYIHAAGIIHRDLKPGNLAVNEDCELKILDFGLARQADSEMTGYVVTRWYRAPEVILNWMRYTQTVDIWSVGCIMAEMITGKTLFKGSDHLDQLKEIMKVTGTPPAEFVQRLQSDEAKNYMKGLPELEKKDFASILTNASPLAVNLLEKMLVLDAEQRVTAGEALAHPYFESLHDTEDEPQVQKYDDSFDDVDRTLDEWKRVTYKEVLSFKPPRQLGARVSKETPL

[2] = biological target: SRSF protein kinase 1 (Homo sapiens) (UniProt Q96SB4); details: at 0.1 µM
Chain of SRSF protein kinase 1 (Homo sapiens) (Q96SB4 whole entry, canonical isoform): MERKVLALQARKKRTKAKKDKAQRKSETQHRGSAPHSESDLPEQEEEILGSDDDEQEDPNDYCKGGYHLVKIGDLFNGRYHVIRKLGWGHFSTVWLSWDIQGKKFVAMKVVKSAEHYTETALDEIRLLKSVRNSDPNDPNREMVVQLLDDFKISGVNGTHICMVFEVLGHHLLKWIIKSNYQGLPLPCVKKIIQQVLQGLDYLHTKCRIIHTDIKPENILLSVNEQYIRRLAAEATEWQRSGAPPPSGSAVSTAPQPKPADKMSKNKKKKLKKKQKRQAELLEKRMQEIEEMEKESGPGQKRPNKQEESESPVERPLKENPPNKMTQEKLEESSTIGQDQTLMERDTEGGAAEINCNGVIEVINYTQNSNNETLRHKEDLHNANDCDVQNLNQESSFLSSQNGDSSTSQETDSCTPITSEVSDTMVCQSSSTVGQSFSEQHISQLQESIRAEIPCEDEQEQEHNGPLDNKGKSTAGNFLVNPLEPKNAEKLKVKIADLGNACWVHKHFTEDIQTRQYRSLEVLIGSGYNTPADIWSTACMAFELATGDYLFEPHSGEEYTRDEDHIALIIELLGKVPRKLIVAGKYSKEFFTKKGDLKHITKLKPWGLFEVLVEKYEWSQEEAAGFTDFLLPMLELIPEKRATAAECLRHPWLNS

[3] = biological target: SRSF protein kinase 1 (Homo sapiens) (UniProt Q96SB4); details: at 1 µM
[4] = biological target: Phosphatidylinositol 4,5-bisphosphate 3-kinase catalytic subunit alpha isoform (Homo sapiens) (UniProt P42336); details: at 0.1 µM
Chain of Phosphatidylinositol 4,5-bisphosphate 3-kinase catalytic subunit alpha isoform (Homo sapiens) (P42336 whole entry, canonical isoform): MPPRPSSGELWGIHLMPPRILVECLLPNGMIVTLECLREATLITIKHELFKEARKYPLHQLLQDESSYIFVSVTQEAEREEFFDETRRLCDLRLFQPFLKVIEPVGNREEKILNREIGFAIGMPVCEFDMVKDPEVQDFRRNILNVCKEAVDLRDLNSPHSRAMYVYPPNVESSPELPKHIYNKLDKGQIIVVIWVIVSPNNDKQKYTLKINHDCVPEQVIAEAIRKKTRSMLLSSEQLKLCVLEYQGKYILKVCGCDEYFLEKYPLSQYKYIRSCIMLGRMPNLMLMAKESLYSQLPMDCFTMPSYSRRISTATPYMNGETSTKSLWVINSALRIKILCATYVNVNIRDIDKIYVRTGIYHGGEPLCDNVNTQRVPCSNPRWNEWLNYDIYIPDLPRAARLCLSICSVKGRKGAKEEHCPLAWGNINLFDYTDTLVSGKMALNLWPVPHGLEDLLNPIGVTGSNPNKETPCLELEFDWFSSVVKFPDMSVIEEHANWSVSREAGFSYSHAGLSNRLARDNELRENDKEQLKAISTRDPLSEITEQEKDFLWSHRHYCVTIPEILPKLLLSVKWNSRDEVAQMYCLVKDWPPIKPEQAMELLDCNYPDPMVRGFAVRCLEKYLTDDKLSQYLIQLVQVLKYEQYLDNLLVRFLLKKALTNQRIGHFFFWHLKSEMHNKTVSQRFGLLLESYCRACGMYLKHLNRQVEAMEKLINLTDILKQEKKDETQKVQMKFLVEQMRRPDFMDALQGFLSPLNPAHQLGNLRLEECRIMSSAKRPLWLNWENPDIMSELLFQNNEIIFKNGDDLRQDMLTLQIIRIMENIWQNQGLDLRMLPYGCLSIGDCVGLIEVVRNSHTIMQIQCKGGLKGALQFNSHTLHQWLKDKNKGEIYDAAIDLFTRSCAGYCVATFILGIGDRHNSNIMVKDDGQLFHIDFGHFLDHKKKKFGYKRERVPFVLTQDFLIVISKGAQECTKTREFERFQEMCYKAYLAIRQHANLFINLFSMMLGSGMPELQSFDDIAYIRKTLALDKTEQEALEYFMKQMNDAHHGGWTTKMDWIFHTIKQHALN

[5] = biological target: Phosphatidylinositol 4,5-bisphosphate 3-kinase catalytic subunit alpha isoform (Homo sapiens) (UniProt P42336); details: at 1 µM
[6] = biological target: T2, Phosphatidylinositol 4,5-bisphosphate 3-kinase catalytic subunit delta isoform (Homo sapiens) (UniProt O00329); details: at 0.1 µM
T2 sequence (whole entry): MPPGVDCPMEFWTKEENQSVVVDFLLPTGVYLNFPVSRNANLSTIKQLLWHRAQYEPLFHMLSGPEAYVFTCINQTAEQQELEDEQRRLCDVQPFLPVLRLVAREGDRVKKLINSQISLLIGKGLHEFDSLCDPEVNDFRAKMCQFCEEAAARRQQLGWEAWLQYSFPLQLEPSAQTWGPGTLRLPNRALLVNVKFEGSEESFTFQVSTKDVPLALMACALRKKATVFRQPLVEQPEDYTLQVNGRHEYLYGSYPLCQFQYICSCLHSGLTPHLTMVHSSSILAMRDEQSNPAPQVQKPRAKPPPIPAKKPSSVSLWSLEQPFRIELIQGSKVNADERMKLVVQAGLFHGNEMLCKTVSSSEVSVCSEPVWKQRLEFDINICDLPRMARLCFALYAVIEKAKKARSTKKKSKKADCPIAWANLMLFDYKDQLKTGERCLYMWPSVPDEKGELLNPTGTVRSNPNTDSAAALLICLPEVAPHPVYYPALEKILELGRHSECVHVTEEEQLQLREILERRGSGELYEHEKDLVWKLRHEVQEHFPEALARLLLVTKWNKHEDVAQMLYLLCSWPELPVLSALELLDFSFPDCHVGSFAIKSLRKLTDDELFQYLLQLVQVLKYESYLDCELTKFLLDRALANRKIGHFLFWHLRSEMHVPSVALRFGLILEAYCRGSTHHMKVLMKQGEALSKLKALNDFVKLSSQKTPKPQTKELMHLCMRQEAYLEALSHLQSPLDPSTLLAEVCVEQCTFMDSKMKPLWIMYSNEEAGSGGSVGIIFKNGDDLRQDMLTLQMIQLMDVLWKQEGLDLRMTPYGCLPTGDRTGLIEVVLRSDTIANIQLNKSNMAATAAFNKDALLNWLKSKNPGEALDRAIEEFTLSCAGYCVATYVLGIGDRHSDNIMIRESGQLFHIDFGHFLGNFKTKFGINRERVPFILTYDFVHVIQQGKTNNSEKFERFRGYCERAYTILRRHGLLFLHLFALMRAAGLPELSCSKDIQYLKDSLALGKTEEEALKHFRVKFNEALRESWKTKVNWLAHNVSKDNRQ

[7] = biological target: T2, Phosphatidylinositol 4,5-bisphosphate 3-kinase catalytic subunit delta isoform (Homo sapiens); details: at 1 µM
[8] = biological target: Phosphatidylinositol 4-kinase beta (Homo sapiens) (UniProt Q9UBF8); details: at 0.1 µM
Chain of Phosphatidylinositol 4-kinase beta (Homo sapiens) (Q9UBF8 2-816 limits assumed): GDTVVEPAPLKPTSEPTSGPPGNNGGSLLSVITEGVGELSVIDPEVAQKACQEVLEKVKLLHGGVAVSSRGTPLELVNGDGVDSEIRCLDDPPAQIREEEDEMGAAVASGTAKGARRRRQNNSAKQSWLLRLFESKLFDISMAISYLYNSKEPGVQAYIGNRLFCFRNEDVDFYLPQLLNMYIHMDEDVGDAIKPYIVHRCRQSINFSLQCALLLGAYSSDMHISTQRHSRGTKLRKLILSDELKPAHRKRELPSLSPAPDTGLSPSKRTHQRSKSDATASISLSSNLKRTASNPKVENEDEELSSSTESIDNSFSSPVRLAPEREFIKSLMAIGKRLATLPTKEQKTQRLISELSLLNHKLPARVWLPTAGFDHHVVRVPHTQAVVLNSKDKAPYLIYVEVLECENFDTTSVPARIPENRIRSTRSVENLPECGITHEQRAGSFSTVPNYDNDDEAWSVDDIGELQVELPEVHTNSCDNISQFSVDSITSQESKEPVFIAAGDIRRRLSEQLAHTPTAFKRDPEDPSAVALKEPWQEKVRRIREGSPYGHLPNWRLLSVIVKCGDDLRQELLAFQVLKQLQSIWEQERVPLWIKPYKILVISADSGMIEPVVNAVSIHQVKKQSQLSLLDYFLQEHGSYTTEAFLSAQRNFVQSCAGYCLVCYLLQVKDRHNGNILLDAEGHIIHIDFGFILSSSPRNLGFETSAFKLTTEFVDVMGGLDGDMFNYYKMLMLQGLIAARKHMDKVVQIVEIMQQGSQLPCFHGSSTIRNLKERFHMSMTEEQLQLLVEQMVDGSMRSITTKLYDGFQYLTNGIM

[9] = biological target: Phosphatidylinositol 4-kinase beta (Homo sapiens) (UniProt Q9UBF8); details: at 1 µM
[10] = biological target: Sphingosine kinase 1 (Homo sapiens) (UniProt Q9NYA1); details: at 0.1 µM
Chain of Sphingosine kinase 1 (Homo sapiens) (Q9NYA1 whole entry): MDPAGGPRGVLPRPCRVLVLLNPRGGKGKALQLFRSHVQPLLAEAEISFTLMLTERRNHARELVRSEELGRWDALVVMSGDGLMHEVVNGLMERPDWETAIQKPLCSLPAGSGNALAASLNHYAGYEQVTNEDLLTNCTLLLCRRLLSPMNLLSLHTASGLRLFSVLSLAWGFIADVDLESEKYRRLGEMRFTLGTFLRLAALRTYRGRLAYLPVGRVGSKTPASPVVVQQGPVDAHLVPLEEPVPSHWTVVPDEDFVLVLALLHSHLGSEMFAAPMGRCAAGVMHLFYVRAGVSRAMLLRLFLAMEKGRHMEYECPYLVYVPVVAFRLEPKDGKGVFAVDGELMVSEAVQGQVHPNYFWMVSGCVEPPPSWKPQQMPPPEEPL

[11] = biological target: Sphingosine kinase 1 (Homo sapiens) (UniProt Q9NYA1); details: at 1 µM
[12] = biological target: T3, Sphingosine kinase 2 (Homo sapiens) (UniProt Q9NRA0); details: at 0.1 µM
T3 sequence (whole entry): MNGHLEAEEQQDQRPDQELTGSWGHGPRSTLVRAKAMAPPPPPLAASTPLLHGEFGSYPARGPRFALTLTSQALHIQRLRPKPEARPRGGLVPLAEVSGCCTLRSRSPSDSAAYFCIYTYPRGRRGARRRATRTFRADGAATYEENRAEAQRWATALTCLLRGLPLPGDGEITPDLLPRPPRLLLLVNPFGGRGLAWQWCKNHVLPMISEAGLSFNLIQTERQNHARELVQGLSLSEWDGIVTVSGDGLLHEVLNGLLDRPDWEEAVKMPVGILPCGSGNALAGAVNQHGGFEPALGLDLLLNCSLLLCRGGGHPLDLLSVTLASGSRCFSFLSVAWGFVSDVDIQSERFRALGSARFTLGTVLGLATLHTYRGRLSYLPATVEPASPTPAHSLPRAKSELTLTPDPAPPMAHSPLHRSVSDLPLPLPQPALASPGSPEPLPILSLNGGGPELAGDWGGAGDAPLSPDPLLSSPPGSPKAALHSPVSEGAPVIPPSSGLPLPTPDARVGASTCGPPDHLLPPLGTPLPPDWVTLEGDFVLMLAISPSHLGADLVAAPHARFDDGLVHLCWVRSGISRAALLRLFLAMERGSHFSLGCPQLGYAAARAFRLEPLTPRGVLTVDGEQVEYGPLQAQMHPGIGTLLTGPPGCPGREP

[13] = biological target: T3, Sphingosine kinase 2 (Homo sapiens); details: at 1 µM
[14] = biological target: Casein kinase II subunit alpha (Homo sapiens) (UniProt P68400); details: at 0.1 µM
Chain of Casein kinase II subunit alpha (Homo sapiens) (P68400 whole entry, looked up): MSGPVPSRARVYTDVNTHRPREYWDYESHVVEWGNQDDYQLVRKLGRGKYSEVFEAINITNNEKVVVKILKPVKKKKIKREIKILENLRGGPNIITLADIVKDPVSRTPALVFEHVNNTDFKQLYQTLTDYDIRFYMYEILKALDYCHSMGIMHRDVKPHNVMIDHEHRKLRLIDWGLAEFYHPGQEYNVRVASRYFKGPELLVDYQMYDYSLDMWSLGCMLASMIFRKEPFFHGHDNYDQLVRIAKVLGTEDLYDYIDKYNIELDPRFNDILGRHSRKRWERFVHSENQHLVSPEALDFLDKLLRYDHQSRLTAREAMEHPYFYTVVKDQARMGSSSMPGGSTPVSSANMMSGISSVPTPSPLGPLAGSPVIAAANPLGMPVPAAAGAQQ

[15] = biological target: Casein kinase II subunit alpha (Homo sapiens) (UniProt P68400); details: at 1 µM
[16] = biological target: T4, Inhibitor of nuclear factor kappa-B kinase subunit alpha (Homo sapiens) (UniProt O15111); details: at 0.1 µM
T4 sequence (whole entry): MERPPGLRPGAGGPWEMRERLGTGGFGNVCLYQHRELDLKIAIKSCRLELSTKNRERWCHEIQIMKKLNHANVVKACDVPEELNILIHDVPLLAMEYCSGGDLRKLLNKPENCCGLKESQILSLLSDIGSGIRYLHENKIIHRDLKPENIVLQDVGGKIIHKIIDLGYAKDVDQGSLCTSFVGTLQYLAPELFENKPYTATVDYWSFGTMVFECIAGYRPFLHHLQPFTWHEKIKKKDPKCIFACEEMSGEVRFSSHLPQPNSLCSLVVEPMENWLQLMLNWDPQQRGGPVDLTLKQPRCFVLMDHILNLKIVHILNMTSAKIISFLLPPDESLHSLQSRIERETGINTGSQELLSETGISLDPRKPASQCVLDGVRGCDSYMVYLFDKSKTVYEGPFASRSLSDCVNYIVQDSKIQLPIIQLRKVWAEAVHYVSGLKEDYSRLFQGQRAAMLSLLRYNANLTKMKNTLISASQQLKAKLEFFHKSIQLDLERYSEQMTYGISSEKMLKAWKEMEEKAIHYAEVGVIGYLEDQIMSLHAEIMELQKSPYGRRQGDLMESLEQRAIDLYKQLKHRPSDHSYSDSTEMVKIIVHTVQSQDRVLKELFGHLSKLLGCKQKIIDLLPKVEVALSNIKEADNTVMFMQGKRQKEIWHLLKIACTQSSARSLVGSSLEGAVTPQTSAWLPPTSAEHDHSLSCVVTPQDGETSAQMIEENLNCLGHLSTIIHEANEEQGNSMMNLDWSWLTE

[17] = biological target: T4, Inhibitor of nuclear factor kappa-B kinase subunit alpha (Homo sapiens); details: at 1 µM
[18] = biological target: T5, Inhibitor of nuclear factor kappa-B kinase subunit beta (Homo sapiens) (UniProt O14920); details: at 0.1 µM
T5 sequence (whole entry): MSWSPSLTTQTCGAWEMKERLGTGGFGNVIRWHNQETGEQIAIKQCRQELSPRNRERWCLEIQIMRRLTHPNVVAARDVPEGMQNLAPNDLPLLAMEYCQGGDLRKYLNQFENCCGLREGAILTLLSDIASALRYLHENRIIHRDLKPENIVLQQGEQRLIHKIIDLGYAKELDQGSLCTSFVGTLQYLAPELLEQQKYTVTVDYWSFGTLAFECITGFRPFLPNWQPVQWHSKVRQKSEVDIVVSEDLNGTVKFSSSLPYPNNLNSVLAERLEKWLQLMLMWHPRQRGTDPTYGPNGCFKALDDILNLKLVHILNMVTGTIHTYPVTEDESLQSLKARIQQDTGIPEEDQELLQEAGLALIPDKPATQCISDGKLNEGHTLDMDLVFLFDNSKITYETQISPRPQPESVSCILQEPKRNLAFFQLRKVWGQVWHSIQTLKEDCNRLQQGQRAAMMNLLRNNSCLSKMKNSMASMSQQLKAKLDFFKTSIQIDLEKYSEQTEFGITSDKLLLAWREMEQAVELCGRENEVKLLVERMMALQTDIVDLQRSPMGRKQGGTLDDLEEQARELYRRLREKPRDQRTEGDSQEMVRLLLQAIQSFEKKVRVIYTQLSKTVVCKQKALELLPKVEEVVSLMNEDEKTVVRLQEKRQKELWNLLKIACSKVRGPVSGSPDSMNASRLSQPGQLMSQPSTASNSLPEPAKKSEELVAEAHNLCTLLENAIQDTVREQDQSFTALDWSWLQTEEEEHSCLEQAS

[19] = biological target: T5, Inhibitor of nuclear factor kappa-B kinase subunit beta (Homo sapiens); details: at 1 µM
[20] = biological target: T6, Inhibitor of nuclear factor kappa-B kinase subunit epsilon (Homo sapiens) (UniProt Q14164); details: at 0.1 µM;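 also: mean inhibition of IKKε reported, from the GSK PKIS dataset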
T6 sequence (whole entry): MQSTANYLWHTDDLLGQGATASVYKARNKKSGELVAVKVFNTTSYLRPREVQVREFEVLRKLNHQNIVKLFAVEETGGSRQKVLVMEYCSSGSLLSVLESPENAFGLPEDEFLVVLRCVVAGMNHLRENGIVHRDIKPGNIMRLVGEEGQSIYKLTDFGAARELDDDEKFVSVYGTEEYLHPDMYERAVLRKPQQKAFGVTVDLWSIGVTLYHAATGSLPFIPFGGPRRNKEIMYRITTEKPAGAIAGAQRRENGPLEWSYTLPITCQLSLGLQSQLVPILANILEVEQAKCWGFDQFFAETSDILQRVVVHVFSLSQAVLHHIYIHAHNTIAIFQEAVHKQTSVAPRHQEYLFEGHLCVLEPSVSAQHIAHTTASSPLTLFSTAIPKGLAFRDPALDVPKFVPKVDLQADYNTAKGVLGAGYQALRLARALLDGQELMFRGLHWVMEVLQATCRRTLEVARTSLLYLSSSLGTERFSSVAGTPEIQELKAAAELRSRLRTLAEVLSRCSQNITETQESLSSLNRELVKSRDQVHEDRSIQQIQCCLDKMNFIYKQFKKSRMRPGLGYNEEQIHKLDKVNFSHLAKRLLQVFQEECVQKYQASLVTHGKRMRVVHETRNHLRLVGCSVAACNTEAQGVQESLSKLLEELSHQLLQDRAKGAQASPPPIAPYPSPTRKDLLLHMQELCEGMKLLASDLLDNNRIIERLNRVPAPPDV

SMILES	inhibition [1] [%]	inhibition [2] [%]	inhibition [3] [%]	inhibition [4] [%]	inhibition [5] [%]	inhibition [6] [%]	inhibition [7] [%]	inhibition [8] [%]	inhibition [9] [%]	inhibition [10] [%]	inhibition [11] [%]	inhibition [12] [%]	inhibition [13] [%]	inhibition [14] [%]	inhibition [15] [%]	inhibition [16] [%]	inhibition [17] [%]	inhibition [18] [%]	inhibition [19] [%]	inhibition [20] [%]
Nc1nc(-c2cccc(Cl)c2)c(-c2ccc3ncccc3n2)s1	3.06	0.23	2.87	4.68	8.41	2.57	6.4	0.45	-3.79	-1.31	-3.27	0.78	0.1	4.99	15.3	10.6	13.9	8.18	7.33	9.04
CC(C)(CO)CNC(=O)c1ccc2c(c1)/C(=N/Nc1ccc(S(N)(=O)=O)cc1)C(=O)N2	0.79	-1.95	-1.91	-2.03	-1.12	-0.73	2.18	-1.03	-0.32	0.09	0.62	0.34	0.16	2.49	23.5	4.85	3.43	3.25	0.5	14.3
CCCN1CCC(c2ccc(Nc3nc(Nc4cc(F)ccc4C(N)=O)c4cc[nH]c4n3)c(OC)c2)CC1	2.82	-0.15	12.7	3.82	3.17	2.18	13.3	-9.61	-8.79	-0.97	-2.44	0	0	32.4	70.3	2.7	18.7	0.13	7.11	6.68
